Common to all, as to assay: DAPPL (digital affinity profiling via proximity ligation, sequencing); 10 mM Tris-HCl pH 7.5, 50 mM NaCl, 1 mM DTT, 4% glycerol, room temperature, 30 min; GST-TFs on glutathione beads, 16-mer random dsDNA library, 0.1% formaldehyde crosslink after washing; high values mean tight binding
One assay deals with T1, FEV (Homo sapiens, UniProt Q99581 1-238).
T1 sequence: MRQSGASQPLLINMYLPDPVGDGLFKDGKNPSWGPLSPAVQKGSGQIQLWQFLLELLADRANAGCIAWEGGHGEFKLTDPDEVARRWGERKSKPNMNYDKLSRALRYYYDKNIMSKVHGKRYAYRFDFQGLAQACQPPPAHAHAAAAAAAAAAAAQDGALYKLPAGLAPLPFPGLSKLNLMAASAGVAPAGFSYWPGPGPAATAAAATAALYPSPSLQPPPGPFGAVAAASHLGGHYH
The conditions noted are these: protein: recombinant; tags: N-terminal GST; dsDNA, one strand shown. The procedure, abridged:
(§1)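 Each value of binding signal is a hexamer's read frequency for a factor divided by the same hexamer's frequency in the tag-only sample. Barcoded, bead-captured GST fusions of human transcription factors made in yeast were pooled with that sample and incubated with 200 nmole of a random double-stranded 16-mer DNA library in Tris/NaCl/DTT/glycerol buffer at room temperature for 30 min. Washing, 0.1% formaldehyde crosslinking, proximity ligation, PCR and Illumina NextSeq500 sequencing followed.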

Another assay has as its target ETV5 (Homo sapiens, UniProt P41161 1-510). The note with it: protein: recombinant; tags: N-terminal GST; dsDNA, one strand shown. The method in brief:
as §1

For the next assay, the target named is HSF1 (Homo sapiens, UniProt Q00613 1-529). The conditions noted are these: protein: recombinant; tags: N-terminal GST; chain copies: 3; dsDNA, one strand shown. The procedure, abridged:
as §1

The target of another assay is T2, SPIC (Homo sapiens, UniProt Q8N5J4 1-248).
T2 sequence: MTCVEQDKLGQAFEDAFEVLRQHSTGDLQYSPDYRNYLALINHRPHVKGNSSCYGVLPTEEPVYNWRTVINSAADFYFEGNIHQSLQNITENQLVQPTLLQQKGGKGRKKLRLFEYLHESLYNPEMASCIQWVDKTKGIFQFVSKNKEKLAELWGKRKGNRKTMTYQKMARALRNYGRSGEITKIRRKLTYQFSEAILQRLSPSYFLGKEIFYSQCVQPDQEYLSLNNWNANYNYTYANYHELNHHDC
The conditions noted are these: protein: recombinant; tags: N-terminal GST; dsDNA, one strand shown. The procedure, abridged:
as §1

Another assay concerns the target ELF4 (Homo sapiens, UniProt Q99607 1-663). The conditions noted are these: protein: recombinant; tags: N-terminal GST; dsDNA, one strand shown. The procedure, abridged: as §1
Another assay deals with T3, ELK4 (Homo sapiens, UniProt P28324-2 1-405).
T3 sequence: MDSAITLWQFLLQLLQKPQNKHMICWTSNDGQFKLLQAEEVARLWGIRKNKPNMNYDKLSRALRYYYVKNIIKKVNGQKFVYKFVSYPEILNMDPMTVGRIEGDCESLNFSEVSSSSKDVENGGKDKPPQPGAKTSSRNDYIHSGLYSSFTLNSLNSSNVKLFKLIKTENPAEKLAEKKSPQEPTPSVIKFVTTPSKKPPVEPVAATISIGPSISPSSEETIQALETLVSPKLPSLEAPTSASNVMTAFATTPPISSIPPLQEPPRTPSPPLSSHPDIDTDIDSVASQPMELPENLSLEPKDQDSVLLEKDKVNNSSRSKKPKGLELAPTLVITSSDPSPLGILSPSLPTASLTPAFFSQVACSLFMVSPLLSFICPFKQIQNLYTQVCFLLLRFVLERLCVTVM
The note with it: protein: recombinant; tags: N-terminal GST; dsDNA, one strand shown. The method in brief: as §1

The target of the next assay is T4, ETV2 (Homo sapiens, UniProt O00321 1-342).
T4 sequence: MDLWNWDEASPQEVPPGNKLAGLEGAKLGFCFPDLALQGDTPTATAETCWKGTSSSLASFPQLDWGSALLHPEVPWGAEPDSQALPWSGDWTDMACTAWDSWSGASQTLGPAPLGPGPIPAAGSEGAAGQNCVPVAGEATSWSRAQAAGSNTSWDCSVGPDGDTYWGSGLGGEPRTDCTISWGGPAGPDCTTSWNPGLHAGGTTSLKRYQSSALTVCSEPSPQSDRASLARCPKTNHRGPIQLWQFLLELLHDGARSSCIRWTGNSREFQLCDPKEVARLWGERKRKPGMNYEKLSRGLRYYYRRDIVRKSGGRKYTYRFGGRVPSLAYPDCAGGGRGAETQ
The note with it: protein: recombinant; tags: N-terminal GST; dsDNA, one strand shown. The method in brief:
as §1

For another assay, the target named is T5, ELF3 (Homo sapiens, UniProt P78545 1-371).
T5 sequence: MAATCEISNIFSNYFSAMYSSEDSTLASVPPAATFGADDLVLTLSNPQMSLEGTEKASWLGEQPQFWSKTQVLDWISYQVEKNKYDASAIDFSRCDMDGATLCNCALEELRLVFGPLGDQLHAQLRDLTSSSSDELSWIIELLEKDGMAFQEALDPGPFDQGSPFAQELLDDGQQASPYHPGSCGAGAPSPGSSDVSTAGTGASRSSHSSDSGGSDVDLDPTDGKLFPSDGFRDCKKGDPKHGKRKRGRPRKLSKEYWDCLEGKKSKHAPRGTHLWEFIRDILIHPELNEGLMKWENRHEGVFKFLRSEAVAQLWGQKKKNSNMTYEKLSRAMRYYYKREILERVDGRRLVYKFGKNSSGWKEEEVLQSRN
The note with it: protein: recombinant; tags: N-terminal GST; dsDNA, one strand shown. The procedure, abridged: as §1

The next assay deals with CRX (Homo sapiens, UniProt O43186 1-299). The note with it: protein: recombinant; tags: N-terminal GST; dsDNA, one strand shown. The method in brief:
as §1

The target in a further assay is ETV1 (Homo sapiens, UniProt P50549 1-477). The note with it: protein: recombinant; tags: N-terminal GST; dsDNA, one strand shown. The method in brief: as §1
ETV1, sequence (P50549 whole entry): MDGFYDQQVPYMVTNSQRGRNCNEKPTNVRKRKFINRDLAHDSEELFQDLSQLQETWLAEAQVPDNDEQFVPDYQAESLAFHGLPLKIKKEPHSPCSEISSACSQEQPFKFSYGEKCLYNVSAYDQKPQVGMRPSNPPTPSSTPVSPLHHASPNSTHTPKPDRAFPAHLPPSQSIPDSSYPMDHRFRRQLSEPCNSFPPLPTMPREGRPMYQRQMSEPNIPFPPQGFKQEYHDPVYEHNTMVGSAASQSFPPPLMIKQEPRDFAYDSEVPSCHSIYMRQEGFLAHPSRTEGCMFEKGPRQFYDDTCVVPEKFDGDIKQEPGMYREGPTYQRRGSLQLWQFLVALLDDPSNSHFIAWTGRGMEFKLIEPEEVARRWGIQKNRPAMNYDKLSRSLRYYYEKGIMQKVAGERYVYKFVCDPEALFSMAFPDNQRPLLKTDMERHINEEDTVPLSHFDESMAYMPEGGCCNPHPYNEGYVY
The target in another assay is T6, ERF (Homo sapiens, UniProt P50548 1-548).
T6 sequence: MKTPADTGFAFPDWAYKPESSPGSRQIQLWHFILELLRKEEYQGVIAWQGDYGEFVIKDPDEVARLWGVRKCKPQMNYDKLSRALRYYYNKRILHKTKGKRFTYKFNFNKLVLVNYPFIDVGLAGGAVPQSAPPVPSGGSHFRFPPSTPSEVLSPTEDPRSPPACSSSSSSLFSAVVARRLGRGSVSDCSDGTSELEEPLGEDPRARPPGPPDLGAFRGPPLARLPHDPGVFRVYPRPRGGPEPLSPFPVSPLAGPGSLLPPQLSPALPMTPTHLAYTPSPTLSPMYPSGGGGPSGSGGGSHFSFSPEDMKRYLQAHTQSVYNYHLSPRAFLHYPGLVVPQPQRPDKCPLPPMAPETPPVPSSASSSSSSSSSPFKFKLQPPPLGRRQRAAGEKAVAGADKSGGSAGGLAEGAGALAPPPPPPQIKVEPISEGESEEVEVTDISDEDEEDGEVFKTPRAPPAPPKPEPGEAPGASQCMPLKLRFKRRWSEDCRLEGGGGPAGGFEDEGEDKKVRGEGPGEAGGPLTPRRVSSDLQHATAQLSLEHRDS
The conditions noted are these: protein: recombinant; tags: N-terminal GST; dsDNA, one strand shown. The method in brief: as §1

For the next assay, the target named is T7, ETV3L (Homo sapiens, UniProt Q6ZN32 1-361).
T7 sequence: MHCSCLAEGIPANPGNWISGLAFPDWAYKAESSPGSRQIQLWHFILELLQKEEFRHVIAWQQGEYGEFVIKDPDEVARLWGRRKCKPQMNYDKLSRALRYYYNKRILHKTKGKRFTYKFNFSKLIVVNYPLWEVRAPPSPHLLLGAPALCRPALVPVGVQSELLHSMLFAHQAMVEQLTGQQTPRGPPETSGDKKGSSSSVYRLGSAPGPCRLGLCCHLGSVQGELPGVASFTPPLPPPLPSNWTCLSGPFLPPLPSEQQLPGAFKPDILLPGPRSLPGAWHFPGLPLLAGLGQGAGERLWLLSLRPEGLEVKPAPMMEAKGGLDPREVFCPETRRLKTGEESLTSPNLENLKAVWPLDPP
The conditions noted are these: protein: recombinant; tags: N-terminal GST; dsDNA, one strand shown. The procedure, abridged:
as §1

The target in a further assay is T8, ETS2 (Homo sapiens, UniProt P15036 1-469).
T8 sequence: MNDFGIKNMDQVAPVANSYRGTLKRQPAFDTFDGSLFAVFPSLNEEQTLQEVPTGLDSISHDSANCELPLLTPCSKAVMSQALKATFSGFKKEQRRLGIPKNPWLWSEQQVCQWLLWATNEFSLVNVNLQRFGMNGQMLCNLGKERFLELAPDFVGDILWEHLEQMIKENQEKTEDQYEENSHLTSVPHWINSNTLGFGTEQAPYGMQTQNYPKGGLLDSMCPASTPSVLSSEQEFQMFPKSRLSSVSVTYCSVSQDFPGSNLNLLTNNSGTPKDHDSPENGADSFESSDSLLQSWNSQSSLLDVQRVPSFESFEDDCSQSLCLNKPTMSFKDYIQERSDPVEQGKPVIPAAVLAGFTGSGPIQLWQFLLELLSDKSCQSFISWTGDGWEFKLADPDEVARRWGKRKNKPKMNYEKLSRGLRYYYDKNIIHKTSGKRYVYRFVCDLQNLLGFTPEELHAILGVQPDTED
The conditions noted are these: protein: recombinant; tags: N-terminal GST; dsDNA, one strand shown. The procedure, abridged: as §1

In a further assay the target is T9, SPDEF (Homo sapiens, UniProt O95238 1-335).
T9 sequence: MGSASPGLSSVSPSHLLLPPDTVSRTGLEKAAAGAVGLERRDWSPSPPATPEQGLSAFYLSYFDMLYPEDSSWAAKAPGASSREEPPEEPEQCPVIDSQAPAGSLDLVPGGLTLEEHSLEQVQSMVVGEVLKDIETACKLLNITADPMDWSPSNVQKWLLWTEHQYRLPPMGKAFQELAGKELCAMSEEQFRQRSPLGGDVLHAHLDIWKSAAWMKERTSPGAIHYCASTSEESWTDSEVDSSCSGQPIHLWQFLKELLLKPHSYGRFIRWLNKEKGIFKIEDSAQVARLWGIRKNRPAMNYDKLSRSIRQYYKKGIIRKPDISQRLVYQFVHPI
The conditions noted are these: protein: recombinant; tags: N-terminal GST; dsDNA, one strand shown. The procedure, abridged: as §1

The target of a further assay is T10, ETV7 (Homo sapiens, UniProt Q9Y603 1-341).
T10 sequence: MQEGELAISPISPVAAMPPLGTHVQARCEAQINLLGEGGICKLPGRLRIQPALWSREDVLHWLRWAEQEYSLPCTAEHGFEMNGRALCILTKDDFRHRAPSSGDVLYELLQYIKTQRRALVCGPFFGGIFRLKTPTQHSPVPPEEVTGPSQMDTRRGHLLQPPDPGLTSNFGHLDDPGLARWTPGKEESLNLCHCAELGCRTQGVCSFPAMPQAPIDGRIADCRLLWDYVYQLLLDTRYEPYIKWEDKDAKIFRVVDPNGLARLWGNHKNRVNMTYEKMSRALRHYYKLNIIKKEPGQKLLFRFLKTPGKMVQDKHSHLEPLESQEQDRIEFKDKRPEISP
The conditions noted are these: protein: recombinant; tags: N-terminal GST; dsDNA, one strand shown. The method in brief: as §1

The target in a further assay is T11, ELF5 (Homo sapiens, UniProt Q9UKW6-2 1-255).
T11 sequence: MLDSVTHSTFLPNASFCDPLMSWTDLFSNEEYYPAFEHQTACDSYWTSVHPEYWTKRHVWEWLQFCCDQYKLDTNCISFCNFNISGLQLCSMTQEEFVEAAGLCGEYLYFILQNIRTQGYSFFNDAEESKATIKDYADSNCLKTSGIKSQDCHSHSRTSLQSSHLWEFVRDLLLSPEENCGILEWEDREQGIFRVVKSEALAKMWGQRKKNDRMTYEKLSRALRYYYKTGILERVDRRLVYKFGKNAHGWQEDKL
The note with it: protein: recombinant; tags: N-terminal GST; dsDNA, one strand shown. The procedure, abridged:
as §1

In the next assay the target is T12, ETV3 (Homo sapiens, UniProt P41162-2 1-143).
T12 sequence: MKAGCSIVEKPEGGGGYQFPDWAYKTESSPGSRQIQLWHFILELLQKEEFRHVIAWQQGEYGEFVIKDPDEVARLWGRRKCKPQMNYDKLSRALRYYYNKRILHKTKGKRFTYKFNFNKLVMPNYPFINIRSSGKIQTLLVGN
The note with it: protein: recombinant; tags: N-terminal GST; dsDNA, one strand shown. The method in brief:
as §1

The target in the next assay is ETV6 (Homo sapiens, UniProt P41212 1-452). The conditions noted are these: protein: recombinant; tags: N-terminal GST; dsDNA, one strand shown. The method in brief: as §1
ETV6, sequence (P41212 whole entry): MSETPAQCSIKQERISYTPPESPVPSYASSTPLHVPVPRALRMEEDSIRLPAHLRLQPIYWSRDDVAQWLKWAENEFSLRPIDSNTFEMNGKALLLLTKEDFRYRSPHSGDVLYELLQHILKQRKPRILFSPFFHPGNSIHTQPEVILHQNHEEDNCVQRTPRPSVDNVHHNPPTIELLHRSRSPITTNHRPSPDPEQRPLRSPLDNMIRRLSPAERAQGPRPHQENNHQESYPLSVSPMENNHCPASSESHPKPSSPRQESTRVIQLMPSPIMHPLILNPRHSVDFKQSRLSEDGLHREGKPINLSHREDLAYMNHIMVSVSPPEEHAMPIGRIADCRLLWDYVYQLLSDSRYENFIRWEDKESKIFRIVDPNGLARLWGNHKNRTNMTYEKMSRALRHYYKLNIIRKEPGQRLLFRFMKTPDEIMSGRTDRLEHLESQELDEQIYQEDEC

HSF1, sequence (Q00613 whole entry): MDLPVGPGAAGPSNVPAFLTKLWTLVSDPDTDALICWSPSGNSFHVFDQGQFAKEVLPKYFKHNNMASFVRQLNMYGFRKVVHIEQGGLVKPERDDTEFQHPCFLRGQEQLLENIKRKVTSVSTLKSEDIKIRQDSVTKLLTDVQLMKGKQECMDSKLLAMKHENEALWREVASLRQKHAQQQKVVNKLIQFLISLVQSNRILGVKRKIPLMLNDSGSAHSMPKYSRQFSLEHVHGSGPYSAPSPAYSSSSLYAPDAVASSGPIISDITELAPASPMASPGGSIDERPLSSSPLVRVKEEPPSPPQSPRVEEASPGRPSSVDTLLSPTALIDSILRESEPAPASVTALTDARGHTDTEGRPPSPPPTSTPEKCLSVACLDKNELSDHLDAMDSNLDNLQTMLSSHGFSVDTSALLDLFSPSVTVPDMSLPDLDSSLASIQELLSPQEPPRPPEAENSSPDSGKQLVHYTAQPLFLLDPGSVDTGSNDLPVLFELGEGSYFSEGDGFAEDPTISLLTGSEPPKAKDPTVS
CRX, sequence (O43186 whole entry): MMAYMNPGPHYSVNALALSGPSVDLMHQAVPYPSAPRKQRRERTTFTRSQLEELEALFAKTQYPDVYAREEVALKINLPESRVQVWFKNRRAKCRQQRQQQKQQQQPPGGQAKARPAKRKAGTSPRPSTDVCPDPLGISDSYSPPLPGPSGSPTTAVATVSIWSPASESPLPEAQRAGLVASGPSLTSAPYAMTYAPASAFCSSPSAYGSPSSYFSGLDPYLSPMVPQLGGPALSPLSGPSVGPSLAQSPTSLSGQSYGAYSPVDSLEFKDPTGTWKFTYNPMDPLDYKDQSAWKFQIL
ELF4, sequence (Q99607 whole entry): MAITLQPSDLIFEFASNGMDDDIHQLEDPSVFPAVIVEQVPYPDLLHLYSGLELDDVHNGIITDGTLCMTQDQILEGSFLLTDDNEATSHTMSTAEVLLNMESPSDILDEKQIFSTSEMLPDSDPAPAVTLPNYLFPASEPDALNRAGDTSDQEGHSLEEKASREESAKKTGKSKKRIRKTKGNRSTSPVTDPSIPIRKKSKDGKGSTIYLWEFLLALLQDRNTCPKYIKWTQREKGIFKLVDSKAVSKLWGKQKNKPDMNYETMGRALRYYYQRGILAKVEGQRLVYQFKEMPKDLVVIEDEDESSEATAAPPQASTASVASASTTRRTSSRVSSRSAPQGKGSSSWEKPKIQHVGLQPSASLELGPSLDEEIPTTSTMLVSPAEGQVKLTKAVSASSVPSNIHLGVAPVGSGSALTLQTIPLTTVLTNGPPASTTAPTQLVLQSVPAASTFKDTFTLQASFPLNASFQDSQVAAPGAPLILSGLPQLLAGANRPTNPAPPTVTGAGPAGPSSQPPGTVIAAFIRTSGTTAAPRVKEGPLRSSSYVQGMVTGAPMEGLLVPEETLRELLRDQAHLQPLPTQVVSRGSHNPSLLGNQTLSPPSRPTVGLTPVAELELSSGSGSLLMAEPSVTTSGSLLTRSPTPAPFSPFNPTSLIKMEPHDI
ETV5, sequence (P41161 whole entry): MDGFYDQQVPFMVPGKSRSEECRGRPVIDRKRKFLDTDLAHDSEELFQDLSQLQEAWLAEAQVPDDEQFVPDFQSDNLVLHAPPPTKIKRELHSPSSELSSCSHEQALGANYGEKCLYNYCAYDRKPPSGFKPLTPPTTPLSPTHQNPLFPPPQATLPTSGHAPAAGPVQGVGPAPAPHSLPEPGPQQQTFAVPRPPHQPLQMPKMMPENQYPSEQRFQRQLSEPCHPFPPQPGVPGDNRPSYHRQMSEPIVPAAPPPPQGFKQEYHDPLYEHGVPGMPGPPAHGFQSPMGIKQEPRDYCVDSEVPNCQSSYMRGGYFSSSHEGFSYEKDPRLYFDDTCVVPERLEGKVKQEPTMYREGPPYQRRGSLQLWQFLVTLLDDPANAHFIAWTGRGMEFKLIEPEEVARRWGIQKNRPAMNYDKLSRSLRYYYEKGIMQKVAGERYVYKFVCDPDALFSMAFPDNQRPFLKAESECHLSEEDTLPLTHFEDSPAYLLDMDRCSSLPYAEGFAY

On to ACCTGC, for which the binding signal with FEV was 1.5 fold enrichment (6-mer frequency, TF over GST control); with ETV5, 1.53 fold enrichment (6-mer frequency, TF over GST control); with HSF1 it was 1.27 fold enrichment (6-mer frequency, TF over GST control); with SPIC, 1.22 fold enrichment (6-mer frequency, TF over GST control); in the assay with ELF4, 1.47 fold enrichment (6-mer frequency, TF over GST control); with ELK4, 1.59 fold enrichment (6-mer frequency, TF over GST control). The binding signal with ETV2 was 1.39 fold enrichment (6-mer frequency, TF over GST control); with ELF3, 1.65 fold enrichment (6-mer frequency, TF over GST control); with CRX, 1.22 fold enrichment (6-mer frequency, TF over GST control); in the assay with ETV1, 1.57 fold enrichment (6-mer frequency, TF over GST control); in the assay with ERF it was 1.35 fold enrichment (6-mer frequency, TF over GST control); with ETV3L, 1.42 fold enrichment (6-mer frequency, TF over GST control). Besides, the binding signal is 1.5 fold enrichment (6-mer frequency, TF over GST control) with ETS2; 1.4 fold enrichment (6-mer frequency, TF over GST control) with SPDEF; 1.48 fold enrichment (6-mer frequency, TF over GST control) with ETV7; 1.39 fold enrichment (6-mer frequency, TF over GST control) with ELF5; 1.44 fold enrichment (6-mer frequency, TF over GST control) with ETV3; 1.66 fold enrichment (6-mer frequency, TF over GST control) with ETV6.

The values above are taken from PMC7862700, “An all-to-all approach to the identification of sequence-specific readers for epigenetic DNA modifications on cytosine”.
